According to the supplement of paper PMC10646978:
± gives the standard deviation.

Tested on: RAW-Dual (murine macrophage reporter line)
Test: IRF reporter (Lucia luciferase) activity fold change vs agonist alone; higher = enhanced IRF activity
Conditions: modulator concentration 10 µM; agonist: LPS 0.1 ug/mL
Outline: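 RAW-Dual murine macrophage reporter cells were seeded at 50 000 per well in 384-well plates and pre-incubated 1 hour at 37 °C with compound pin-transferred to 10 μM final. After 1 hour, a PRR agonist was added and cells incubated overnight. Supernatant NF-κB (SEAP, QUANTI-Blue, 620 nm absorbance) and IRF (Lucia luciferase, QUANTI-Luc, luminescence) signals were divided by the mean agonist-only control on the same plate to give fold change. Two replicate plates were averaged, with errors by propagation.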

Row | SMILES | IRF reporter
1 | CC(=O)C1=C(C)OC2(O)c3ccccc3C(=O)C12O (stereo not drawn) | 1.02 ± 0.18
2 | COc1ccc(NC(=O)CN(c2ccc(F)cc2)S(C)(=O)=O)c(OC)c1 | 1.23 ± 0.089
3 | O=C(CCCN1C(=O)c2cccc3cccc(c23)C1=O)NCCO | 1.12 ± 0.052
4 | CCc1ccc2oc(-c3ccc(NC(=O)c4ccc(C)c([N+](=O)[O-])c4)cc3)nc2c1 | 1.6 ± 0.22
5 | COc1cccc2c1C(=O)c1c(O)c3c(c(O)c1C2=O)C[C@@](O)(C(=O)CO)C[C@@H]3O[C@H]1C[C@H](N)[C@@H](O)[C@H](C)O1.Cl | 0.0179 ± 0.0063
6 | CC(NCCC(c1ccccc1)c1ccccc1)c1ccccc1.Cl (stereo not drawn) | 0.929 ± 0.13
7 | CC(=O)Nc1nc(C2CC2)cc(-c2ccco2)c1C#N | 1.16 ± 0.12
8 | Cc1ccc(N2C(=O)C(Cl)=C(Nc3cccc(C)c3C)C2=O)cc1Cl | 0.954 ± 0.039
9 | CC(C)C(C(=O)Nc1ccc(F)cc1)N1C(=O)c2ccccc2C1=O (stereo not drawn) | 1.09 ± 0.15
10 | CCOC(=O)N1CCN(C(=O)CSc2nnc(-c3cccc(Cl)c3)o2)CC1 | 1.29 ± 0.1
11 | O=C(CCC(=O)NN=Cc1ccc(O)cc1)NN=Cc1ccc(O)cc1 | 0.974 ± 0.04
12 | COC(=O)C1=CN(C2CC2)C=C(C(=O)OC)C1c1ccccc1Cl | 0.905 ± 0.039
13 | O=C1NC(=O)[C@@H](c2cn3c4c(cccc24)CCC3)[C@@H]1c1c[nH]c2ccccc12 | 0.921 ± 0.18
14 | CC1=NN(c2ccc(S(N)(=O)=O)cc2)C(=O)C1=Cc1ccc(N(C)C)cc1 | 0.899 ± 0.052
15 | COc1ccc(N(CC(=O)Nc2ccccc2C(F)(F)F)S(C)(=O)=O)cc1 | 1.03 ± 0.14
16 | COC(CNC(=O)CSc1ccc(F)cc1)c1ccc(C)s1 (stereo not drawn) | 1.06 ± 0.16
17 | CCOC(=O)C1=C(C)NC2=C(C(=O)CC(C)(C)C2)C1c1ccccc1Br (stereo not drawn) | 1.32 ± 0.19
18 | CC(C=CC1=C(C)CCCC1(C)C)=CC=CC(C)=CC(=O)O | 1.1 ± 0.14
19 | COc1ccc2c(Cl)c(C(=O)N3CCc4ccccc4C3)sc2c1 | 1.38 ± 0.095
20 | O=C(Oc1ccc(O)c(CO)c1)c1ccccc1 | 0.888 ± 0.098
21 | O=c1ccc2cc(O)c(O)cc2o1 | 1.34 ± 0.2

Same assay, conditions: modulator concentration 10 µM; agonist: MPLA […]

Row | SMILES | IRF reporter
22 | O=[N+]([O-])c1cc2c(cc1C=Nc1ccc(O)cc1)OCO2 | 1.12 ± 0.22
23 | CCNC(=O)CCC/C=C\C[C@@H]1[C@@H](/C=C/C(O)CCc2ccccc2)[C@@H](O)C[C@@H]1O (stereo partly drawn) | 0.95 ± 0.1
24 | CCCS(=O)c1ccc2nc(NC(=O)OC)[nH]c2c1 (stereo not drawn) | 0.917 ± 0.11
25 | C#CCN[C@@H]1CCc2ccccc21 [Prestw-1734] | 0.973 ± 0.1
26 | CCOC(=O)c1ccccc1NC(=O)CN(c1cc(Cl)ccc1OC)S(C)(=O)=O | 1.14 ± 0.14
27 | Cc1ccccc1C(=O)Nc1nc(C(C)(C)C)cs1 | 1.35 ± 0.13
28 | CC(Cc1ccc(O)c(O)c1)(NN)C(=O)O (stereo not drawn) | 1.38 ± 0.18
29 | O=C(NN=Cc1ccc([N+](=O)[O-])o1)c1ccc(O)cc1 | 1.22 ± 0.22
30 | O=C(CC12CC3CC(CC(C3)C1)C2)N1CCCCC1 | 1.23 ± 0.15
31 | COC(=O)C1=CN(CC2CCCO2)C=C(C(=O)OC)C1c1ccccc1Br (stereo not drawn) | 1.05 ± 0.11
32 | CCN(CC)C(=S)SSC(=S)N(CC)CC | 0.114 ± 0.018
33 | O=C(c1cc2cc(F)ccc2s1)N1CCc2ncncc2C1 | 1.12 ± 0.3
34 | Cc1ccc(-n2ncnc2-c2ccccc2C)cc1Cl | 1.65 ± 0.21
35 | COc1ccc(N(CC(=O)NCCSCc2ccccc2)S(C)(=O)=O)cc1Cl | 0.85 ± 0.18
36 | COc1ccc(CNc2nc(N3CCC[C@H]3CO)ncc2C(=O)NCc2ncccn2)cc1Cl | 1.23 ± 0.36
37 | O=C(Cc1ccccc1)NC(NC(=S)Nc1ccc(O)cc1)C(Cl)(Cl)Cl (stereo not drawn) | 1.57 ± 0.33
38 | CC(C)Oc1ccc(C(=O)NC2CCN(c3ncnc4c3CCCC4)CC2)cn1 | 1.04 ± 0.11
39 | COc1ccc(S(=O)(=O)NCc2ccnc(N3CCOCC3)n2)cc1Cl | 1.08 ± 0.4
40 | CC(=O)OC(OC(C)=O)c1ccc([N+](=O)[O-])cc1 | 1.09 ± 0.17
41 | CC(=O)C1=C(C)OC2(O)c3ccccc3C(=O)C12O (stereo not drawn) | 0.824 ± 0.12
42 | COc1ccc(NC(=O)CN(c2ccc(F)cc2)S(C)(=O)=O)c(OC)c1 | 1.35 ± 0.14
43 | O=C(CCCN1C(=O)c2cccc3cccc(c23)C1=O)NCCO | 1.05 ± 0.1
44 | CCc1ccc2oc(-c3ccc(NC(=O)c4ccc(C)c([N+](=O)[O-])c4)cc3)nc2c1 | 1.33 ± 0.16
45 | COc1cccc2c1C(=O)c1c(O)c3c(c(O)c1C2=O)C[C@@](O)(C(=O)CO)C[C@@H]3O[C@H]1C[C@H](N)[C@@H](O)[C@H](C)O1.Cl | 0.0142 ± 0.0068
46 | CC(NCCC(c1ccccc1)c1ccccc1)c1ccccc1.Cl (stereo not drawn) | 1 ± 0.13
47 | CC(=O)Nc1nc(C2CC2)cc(-c2ccco2)c1C#N | 1.17 ± 0.12
48 | Cc1ccc(N2C(=O)C(Cl)=C(Nc3cccc(C)c3C)C2=O)cc1Cl | 1.63 ± 0.21
